This passage reports growth results from PubChem BioAssay (NCI).

Holding throughout (experiment): NCI-60 one-dose screen, 48 h (100 = growth as untreated, 0 = no growth, -100 = all killed)
What all share (conditions): 10 µM unless noted

Test [1] deals with NCI-H23 lung.
The test system of test [2] is NCI-H226 lung.
The test system of test [3] is NCI-H322M lung.
Test [4] relates to HOP-62 NSCLC.
Test [5] deals with NCI-H460 lung.
Test [6] concerns HOP-92 NSCLC.
Test [7] concerns NCI-H522 lung.
Test [8] relates to A549/ATCC NSCLC.
For test [9], the system named is 786-0 renal.
For test [10], the system named is COLO 205 colon.
The test system of test [11] is DU-145 prostate.
The test system of test [12] is K-562 leukemia.
The subject of test [13] is MALME-3M melanoma.
The subject of test [14] is MDA-MB-231 breast.
In test [15] the test system is RXF 393 renal.
Test [16] deals with SF-268 CNS.
In test [17] the test system is SF-295 CNS.
Test [18] concerns SF-539 CNS.
The subject of test [19] is UACC-257 melanoma.
The test system of test [20] is M14 melanoma.

The panel holds about 83,000 compounds, 20% with a hit somewhere; the sample as a whole holds those more often.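 Interpretation: 100, growth as untreated; towards 0, rising growth inhibition; 0, no net growth; 0 to -100, cell death. Compounds scoring below 10 were considered active.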 Unmarked numbers belong to inactive results. Activity calls are given as the source filed them.

For the molecule `O=C(O)c1c[nH]c2ccccc2c1=O`, the growth is 96.5% in test [1]; 105% in test [2]; 94% in test [3]; 94.9% in test [4]; 105% in test [5]; 87% in test [6]. The growth in [7] is 93.1%; in [8], 104%; in [9], 97.8%; in test [10], 95.3%; in test [11] it was 98.6%; in test [12], 93.1%. The growth in test [13] was 91.9%; in test [14], 98.1%; in test [15] it was 116%; in test [16], 102%; in test [17] it was 104%; in test [18], 93.9%. Besides, the figures for the growth in test [19] and in test [20] were 112% and 101%, respectively.
In the case of `O=c1n(CC2CO2)c(=O)n(CC2CO2)n1CC1CO1` (stereo not given), the growth in test [1] is 55.2%; in test [2] it was 85.9%; in test [3], 94%; in test [4], 46%; in test [5], 4.78% (active); in test [6] it was 48.6%. Also, the growth in [7] was 31.4%; in test [8] it was 49.4%; in test [9], 36.9%; in [10] it was 70.1%; in test [11], 38.4%; in test [12], 57.4%. The growth is 107% in test [13]; 110% in [14]; 80.2% in [15]; 53.5% in test [16]; -10.3% (active) in [17]; 18.8% in test [18]. Also, the growth in [19] is 86.6%; in test [20] it was 48.1%.
Take `Cc1onc(-c2ccccc2Cl)c1C(=O)Cl`: the growth was 114% in test [1]; 110% in test [2]; 101% in test [3]; 86.5% in test [4]; 103% in test [5]; 77% in [6]. The growth in test [7] is 108%; in [8], 96.9%; in test [9] it was 101%; in test [10], 108%; in test [11], 121%; in [12], 101%. The growth in test [13] was 109%; in test [14], 101%; in test [15], 115%; in test [16] it was 117%; in test [17], 91.7%; in test [18], 113%. The values for the growth in test [19] and in test [20] were 103% and 108%, respectively.
Consider `COc1cc(N)c2ncccc2c1Cl`, for which the growth in test [1] was 104%; in [2], 96%; in test [3], 97.9%; in [4], 102%; in test [5], 109%; in test [6] it was 101%. In addition, the growth is 81.8% in [7]; 103% in test [8]; 95% in [9]; 116% in test [10]; 119% in test [11]; 102% in [12]. The growth in test [13] was 113%; in test [14], 96.2%; in [15], 96.5%; in [16], 106%; in test [17] it was 101%; in test [18] it was 87.3%. The growth was 109% in test [19] and 103% in test [20].
In the case of `CCC(/C=C\C(C)=O)CC`, the growth is 101% in test [1]; 107% in [2]; 99% in test [3]; 94.9% in test [4]; 100% in [5]; 102% in test [6]. Besides, the growth is 106% in test [7]; 104% in [8]; 101% in test [9]; 107% in test [10]; 111% in [11]; 113% in test [12]. For the same molecule, the growth in [13] was 98.4%; in [14], 103%; in [15] it was 97.8%; in test [16], 106%; in test [17], 104%; in test [18], 100%. The growth in test [19] was 94.8%; in test [20], 104%.
For the molecule `CC(C)N(C(=O)c1ccccc1)C(C)C`, the growth was 106% in test [1]; 93.6% in test [2]; 114% in test [3]; 109% in [4]; 106% in [5]; 97.8% in [6]. In addition, the growth was 101% in test [7]; 98.8% in test [8]; 106% in [9]; 114% in test [10]; 117% in [11]; 103% in [12]. Further, the growth is 114% in [13]; 119% in test [14]; 106% in test [15]; 105% in test [16]; 105% in test [17]; 98.3% in [18]. For the same molecule, the results for the growth in [19] and in [20] were 104% and 97%, respectively.
With `O=C(Nc1c(Cl)cc(Cl)cc1Cl)ON=C1CCCCC1`, the growth is 104% in test [1]; 99.4% in test [2]; 106% in [3]; 100% in test [4]; 111% in [5]; 132% in [6]. The growth in test [7] is 95.2%; in test [8], 99.2%; in [9], 99.8%; in [10], 126%; in test [11], 94.9%; in test [12], 105%. In addition, the growth in [13] is 101%; in test [14], 101%; in test [15], 116%; in [16] it was 91.7%; in test [17] it was 102%; in test [18], 97.4%. Also, the growth in test [19] is 102%; in test [20], 111%.
On to `CC(=O)CSc1ncnc2nc[nH]c12`, for which the growth was 106% in [1]; 92.1% in test [2]; 115% in [3]; 84.8% in test [4]; 98.4% in test [5]; 69.6% in test [6]. The growth in [7] was 72.8%; in test [8] it was 87.3%; in test [9], 91.7%; in test [10], 97.6%; in [11], 94.3%; in test [12], 82.9%. Further, the growth in test [13] is 93.4%; in [14] it was 87.5%; in [15], 89.9%; in test [16] it was 105%; in test [17], 99.7%; in [18], 94.8%. The growth in test [19] is 78.3%; in test [20], 59.2%.
